MITF primary: human MITF inhibition, primary screen. 650,000 tested, 0.91% active. O75030. AlphaScreen MITF homodimerization, bead proximity signal. inhibition, % at 2.6 µM; in the data active = inhibition above about 50%;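 also: 0% = vehicle wells with protein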
GPR151 ag: activates the human receptor GPR151 | Q8TDV0 | PathHunter beta-arrestin GPR151 cells, luminescence | activation, % at 11.2 µM | 650,000 tested, 1% active | AID 1508602; in the data active = activation above about 4.9%;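 also: 0% = median of compound wells and 100% = cells with positive control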
TEAD-YAP block: TEAD-YAP interaction inhibition | HEK-TIYL cells, TEAD-Gal4/YAP UAS-luciferase luminescence | 640,000 tested, 1.4% active | inhibition, % at 9.12 µM; in the data active = inhibition above about 32%;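 also: 0% = median of test compound wells and 100% = reference inhibitor wells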
FBW7 activator: human FBW7 E3 ligase activation, primary screen; 650,000 tested, 0.13% active; AlphaScreen FBW7–phospho-cyclin E peptide binding, activator screen; normalized activity (activation), % at 26.1 µM; in the data active = normalized activity above about 1.9%;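 also: purified mutant Fbw7 with reduced substrate affinity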
Target sequence (Q969H0 whole entry, looked up): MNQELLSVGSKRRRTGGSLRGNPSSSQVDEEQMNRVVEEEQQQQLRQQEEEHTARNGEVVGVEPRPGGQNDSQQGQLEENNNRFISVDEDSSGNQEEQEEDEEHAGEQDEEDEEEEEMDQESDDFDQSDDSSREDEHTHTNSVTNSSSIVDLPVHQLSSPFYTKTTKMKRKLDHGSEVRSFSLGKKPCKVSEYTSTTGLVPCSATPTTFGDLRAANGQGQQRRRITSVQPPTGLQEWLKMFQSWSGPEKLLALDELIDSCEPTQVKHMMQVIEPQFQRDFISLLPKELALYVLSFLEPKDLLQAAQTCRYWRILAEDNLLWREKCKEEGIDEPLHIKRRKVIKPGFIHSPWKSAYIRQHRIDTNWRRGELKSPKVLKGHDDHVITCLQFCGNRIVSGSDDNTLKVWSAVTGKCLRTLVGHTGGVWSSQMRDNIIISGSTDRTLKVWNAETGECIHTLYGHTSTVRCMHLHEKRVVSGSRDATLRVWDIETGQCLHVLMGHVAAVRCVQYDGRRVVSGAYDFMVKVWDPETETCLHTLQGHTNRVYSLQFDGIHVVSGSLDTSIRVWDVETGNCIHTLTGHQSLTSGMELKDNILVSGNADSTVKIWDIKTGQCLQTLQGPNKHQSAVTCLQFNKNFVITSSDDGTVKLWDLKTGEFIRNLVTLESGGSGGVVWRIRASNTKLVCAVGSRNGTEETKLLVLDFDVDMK
MITF inh conf: human MITF inhibition, confirmation. shares compounds with MITF primary. AlphaScreen MITF homodimerization, biotin/His-MITF beads. inhibition, % at 2.6 µM. 4,700 tested, 16% active. AID 1259372;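 active = inhibition above a cutoff derived from the DMSO control wells, cut at about 28% in these data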;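 also: 0% = MITF dimer wells with DMSO only; inhibitors lower the bead chemiluminescence by keeping MITF from dimerizing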
AlphaScreen DR: counter-screen: compounds optically interfering with AlphaScreen; shares compounds with MITF primary; AlphaScreen optical interference counterscreen, cell-free; IC50, µM; 480 tested, 6% active; call rule not given here
AlphaScreen intf2: optically interferes with AlphaScreen signal. shares compounds with MITF primary. LysRS AlphaScreen counterscreen, signal interference, triplicate. inhibition, % at 2.6 µM. 4,700 tested, 7.6% active. AID 1259376;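 active = inhibition above a cutoff derived from the DMSO control wells, cut at about 30% in these data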
* hit, by the source's call; nt = no result given; ! = a repeat was not active. Sampled rows, rich in hits. Any-hit rate of the full collection: about 3.5%.

SMILES	MITF primary	GPR151 ag	TEAD-YAP block	FBW7 activator	MITF inh conf	AlphaScreen intf2	others
CC(C)(C)NS(=O)(=O)c1cc(Br)cc2c1N(C(=O)C1CC1)CC2	-6.2	1.0	-5.2	0.3	nt	nt
N#Cc1ccccc1CNCc1ccc(Cl)cc1	51.6*	-0.1	7.8	0.1	-5.2	16.4
COc1cccc(C=O)c1OS(=O)(=O)c1ccc(Cl)cc1	-4.6	0.7	10.9	-0.1	nt	nt
O=C(/C=C/c1ccco1)NC(=S)Nc1ccc(Cl)c(C(=O)O)c1	75.6*	0.1	-1.8	-0.2	64.2*	10.5	AlphaScreen DR=>6.48
Nc1ccc(S(=O)(=O)N2CCOC3CCCCC32)cc1 (stereo not drawn)	76.5*	2.2	-2.4	-0.3	10.8	13.6
COc1cc(CN2CCN(Cc3ccc(Br)cc3)CC2)cc(OC)c1OC	81.5*	-1.2	14.2	-0.1	5.5	18.8
O=C(Nc1ccc(Nc2nccc(-c3ccc4nc(C5CC5)[nH]c(=O)c4c3)n2)cc1)N1CCCC1	38.9	0.9	-15.7	1.7	nt	nt
CN(C)CCS(=O)c1cc(-c2cn[nH]c2)ccc1NC(=O)[C@H]1Cc2cc(F)ccc2CN1 (stereo partly drawn)	56.5*!	-0.1	0.7	0.2	71.5*	4.3	AlphaScreen DR=>6.48
C[C@H]1NC(=O)[C@H]2CN(C(=O)NC3CCCCC3)CCN2C1=O	74.6*	-0.5	-2.6	-0.3	74.4*	-9.4	AlphaScreen DR=>6.48
O=[N+]([O-])c1ccccc1CN1CCC(N2CCc3ccccc3C2)CC1	71.5*	-1.9	5.7	-0.2	13.1	27.3
CCOC(=O)Cn1c(C(=O)OCC)cc2oc(C)cc21	0.8	-1.5	-0.9	-0.1	nt	nt
O=C(Nc1cc(C(F)(F)F)cc(Cl)n1)C1COc2ccccc2O1 (stereo not drawn)	12.5	-0.9	9.0	1.9*	nt	nt
COc1ccccc1CN1CCN(C/C=C/c2ccccc2)CC1	68.8*	0.5	-1.9	-0.1	8.0	5.8
CCOc1ccc(-n2c(CNC(=O)c3ccc(OC)c(OC)c3)nnc2SCC(=O)N2CCc3ccccc32)cc1	0.9	-0.8	-7.2	0.2	nt	nt
CCc1ccc2nc(SCC(=O)Nc3nc(C)c(C)s3)c(C#N)cc2c1	84.5*	-0.8	-1.6	-1.3	22.4	55.8*
CCOCCCNc1c(C)c(C)nc2cc(-c3ccc(F)cc3)nn12	3.5	-0.7	-19.9	0.7	nt	nt
Fc1ccccc1CN1CCCCCC1	16.4	-0.5	1.3	0.1	nt	nt
CCOc1cc(NC(=O)c2ccccn2)c(OCC)cc1NC(C)=O	59.8*	-0.3	5.5	0.0	52.3*	75.7*
COc1cc(OC)c(OC)cc1CN1CCN(C(=O)c2ccncc2)CC1	56.4*	-1.1	6.5	-0.1	-5.6	4.5
COC(F)(C(=O)Oc1cc([N+](=O)[O-])cc2cccnc12)C(F)(F)F (stereo not drawn)	95.4*	0.4	42.8*	-0.8	98.9*	100.6*
CCCN(CCC)C(=O)c1c(NC(C)=O)sc2c1CCCCC2	65.0*	1.9	-10.4	0.1	63.0*	38.0*
CCCN(CCC)C(=O)/C=C\C(=O)O	-5.8	0.2	2.5	0.0	nt	nt
O=C(N/N=C/c1ccccc1)c1ccccc1[N+](=O)[O-]	5.0	0.7	-0.4	0.0	nt	nt
COc1ccc(CN2CCN(Cc3ccccc3C)CC2)c(OC)c1	82.9*	0.0	9.6	0.1	9.6	3.9
CCCCOc1ccc(NC(=O)CN2CCN(C(C)=O)CC2)cc1	66.0*	2.8	-4.0	0.0	13.6	14.5
SMILES	MITF primary	GPR151 ag	TEAD-YAP block	FBW7 activator	MITF inh conf	AlphaScreen intf2	others
CC1=C(C(=O)Nc2ccc(F)cc2)C(c2cccs2)NC(=S)N1 (stereo not drawn)	5.9	-0.8	-7.6	-0.1	nt	nt
COc1cc(/C=C2\N=C(c3ccccc3)OC2=O)cc(I)c1OC	7.9	0.1	4.0	0.1	nt	nt
COc1ccc(CN2CCN(Cc3ccc(Cl)cc3)CC2)c2ccccc12	82.5*	0.2	1.5	-0.2	12.7	20.5
CCOC(=O)c1sc2nc(C)n(CC(=O)Nc3ccc(OC)cc3OC)c(=O)c2c1C	4.3	0.1	7.7	0.1	nt	nt
Cc1cc(C(C)(C)C)ccc1OCCN(C)C	83.7*	2.0	2.4	-0.2	25.3	9.5
Fc1cccc(Nc2nc(Cl)nc(Cl)n2)c1	7.1	0.9	2.2	0.2	nt	nt
CC(CO)NC(=O)c1cc2ccccc2oc1=O (stereo not drawn)	-6.2	0.2	-11.2	-0.1	nt	nt

Assay outcomes from PubChem.
